Several values for one entry are separate records, joined by “and”; a condition that tells them apart may be missing. Identical values can stand only once. Records with an inconclusive call do not appear. Some compounds were tested as several samples or in several runs, with calls that do not always agree. Activity calls are given as the source filed them. Calls come from the whole dose curve; as a rule, active = well fitted cell-killing curve with a large enough effect in the repeat runs; inconclusive = weak or mixed curves, or effect the other way; inactive = flat fitted curve, though single readings scatter.
% is set by controls: 0 for no effect and ±100 for the full control effect; potency is the fitted concentration of half-maximal effect.

The assay can be described thus: qHTS RealTime-Glo MT Cell Viability Assay in HEK293 cells - 40 hour (AID 1224874). Note: nearly all actives have a fitted effect of over 50% in size. Conditions: RealTime-Glo luminescence; max response: hits give low values. An excerpt: U.S. Tox21 Program National Center for Advancing Translational Sciences [NCATS] NIH Chemical Genomics Center [NCGC] U.S. Environmental Protection Agency [EPA] National Institutes of Environmental Health Sciences [NIEHS] National Toxicology Program [NTP] U.S. Food and Drug Administration [FDA] Tox21 Assay Overview: Measure of cell viability is critical in the cell-base assay. Analysis of cell viability is necessary for the characterization of cell responses to cytotoxic drugs and environmental stress. A RealTime-Glo MT Cell Viability Assay to monitor cell viability in real time of continues cell culture during 40 hours of compound treatment was used to screen Tox21 10K library compounds in Hek293 cells. The RealTime-Glo MT Cell Viability Assay is a nonlytic, homogeneous, bioluminescent method to measure cell viability in real time using a simple, plate-based method. The assay involves adding NanoLuc luciferase and a cell-permeant prosubstrate to cells in culture. Viable cells reduce the proprietary prosubstrate to generate a substrate for NanoLuc luciferase. This substrate diffuses from cells into the surrounding culture medium, where it is rapidly used by the NanoLuc Enzyme to produce a luminescent signal. The signal correlates with the number of viable cells, making the assay well suited for cytotoxicity studies.
Tox21 Assay Protocol Summary: The mixture of Hek293 cell suspension and reagents were dispensed at 600cells/6 ul/well in 1536-well tissue culture treated black solid bottom plates using a Multidrop dispenser. After the assay plates were incubated at a 37 C/5% CO2 incubator for 5 hours, 23 nL of compounds dissolved in DMSO, positive and negative controls was transferred to the assay plate by a pintool work station. The plates were incubated at 37 C for 40 hours. The luminescence intensity were measured at 0h, 8h, 16h, 24h, 32h and 40h time points using ViewLux plate reader during compound treatment.
(In qHTS, concentration-response curves come from the screen itself.)
Consider `Oc1cccc2ccccc12`, for which the max response is -13.2% (inactive) and -5.72% (inactive). With `O=c1[nH]nnc2ccccc12`, the max response is 2.18% (inactive) and -25.5% (inactive). On the same count and under the same terms, in the case of `CC(O)COCC(C)O` (stereo not given) it was -1.78% (inactive) and 1.64% (inactive); in that of `CC[C@H](C)C(=O)O[C@H]1C[C@@H](C)C=C2C=C[C@H](C)[C@H](CC[C@@H]3C[C@@H](O)CC(=O)O3)[C@H]21`, -8.74% (inactive) and -19.2% (inactive); in that of `c1ccc2scnc2c1`, 13.8% (inactive) and 1.41% (inactive). The same measure, in the same setting: the result for `c1c[nH]cn1` reads 11.4% (inactive) and 19.2% (inactive); that for `CN(C)CCCN`, -0.421% (inactive) and -3.46% (inactive); that for `CCC(O)OCCCOC` (stereo not given), 1.35% (inactive) and 16.2% (inactive).

In the case of `O=C(O)[C@H](O)[C@@H](O)[C@H](O)[C@H](O)CO`, the max response is -0.628% (inactive) and 0.139% (inactive). For `C#CCN(C)Cc1ccccc1`, the max response is -0.876% (inactive) and -0.317% (inactive).

Consider `CCCCCC(N)=O`, for which the max response was 0.824% (inactive) and 2.09% (inactive).

Regarding `CCCCCCCCCCCCCCO`, the max response was -1.67% (inactive) and 1.72% (inactive). On to `CCCC(C)=O`, for which the max response was 3.18% (inactive) and 6.23% (inactive). Turning to `c1ccc2c(c1)ccc1ccccc12`, the max response is -10.3% (inactive). The same measure, in the same setting: the result for `Cc1ccc(S(N)(=O)=O)cc1` reads 1.64% (inactive). `C[Si](O[Si](C)(C)C)O[Si](C)(C)C`: the max response is 1.67% (inactive) and 1.77% (inactive). Consider `C[C@H]1C[C@H]2[C@@H]3CCC4=CC(=O)C=C[C@]4(C)[C@@]3(F)[C@@H](O)C[C@]2(C)[C@@]1(O)C(=O)CO`, for which the max response was -12.6% (inactive) and 0.279% (inactive). The same measure, in the same setting: the result for `O=C(O)c1ccc2c(c1)C(=O)OC2=O` reads 5.17% (inactive) and 0.547% (inactive); that for `CC(=O)Nc1ccccc1`, 12.1% (inactive) and 6.06% (inactive); that for `O=[N+]([O-])c1ccc(/C=C/c2ccc([N+](=O)[O-])cc2S(=O)(=O)O)c(S(=O)(=O)O)c1`, 6.57% (inactive) and 8.56% (inactive). `COS(C)(=O)=O`: the max response was 0.0927% (inactive) and -3.51% (inactive). On the same count and under the same terms, the result for `CCN(CC)CCCC(C)Nc1ccnc2cc(Cl)ccc12` (stereo not given) reads -13.9% (inactive); that for `Fc1ccc(Br)cc1`, 11.6% (inactive) and 0.497% (inactive); that for `C=C(C)C(=O)OCCOCCOCCOC(=O)C(=C)C`, -0.0416% (inactive) and 6.25% (inactive). On the same count and under the same terms, the result for `CC(C)c1ccc(S(=O)(=O)O)cc1` reads -1.12% (inactive) and 9.2% (inactive).

For `C[C@H]1C[C@@H]2[C@H]([C@@H](O)C[C@@]3(C)[C@H]2CC[C@]3(O)C(=O)CO)[C@@]2(C)C=CC(=O)C=C12`, the max response is -9.2% (inactive) and -9.81% (inactive). Still for that read-out and setting: the result for `CCOC(=O)NNc1nncc2ccccc12` reads 3.91% (inactive) and 1.02% (inactive); that for `c1ccc(OCCOc2ccccc2)cc1`, -0.0252% (inactive) and -0.384% (inactive).

As for `OCCOCCOCCO`, the max response was -0.565% (inactive) and 3.8% (inactive). Same read-out and setting: in the case of `CCCCCCCC(=O)OC` it was -1.2% (inactive) and 5.05% (inactive).

`CCCCC(CC)COC(=O)CS` (stereo not given): the Potency is 19.5 µM (active) and the max response was 6.5% (inactive). For `OCC(CO)(CBr)CBr`, the max response is -5.13% (inactive) and 3.96% (inactive). Same read-out and setting: the result for `CC(=O)OCC(=O)[C@@]12N=C(C)O[C@@H]1C[C@H]1[C@@H]3CCC4=CC(=O)C=C[C@]4(C)[C@H]3[C@@H](O)C[C@@]12C` reads -2.48% (inactive) and 0.51% (inactive).

With `C=CCOC(=O)c1ccccc1C(=O)OCC=C`, the max response was 6.21% (inactive) and 2.3% (inactive). With `C=C(C)C(=O)Nc1ccc(Cl)c(Cl)c1`, the Potency is 19.7 µM (active) and 24.4 µM (active). In the case of `CCC(O)OC(O)CC` (stereo not given), the max response is 5.86% (inactive) and 8.63% (inactive). Same read-out and setting: in the case of `CC(=O)c1ccccc1` it was 0.254% (inactive) and 9.46% (inactive). Consider `O=C(O)c1ccc(C(=O)O)cc1`, for which the max response is -0.318% (inactive) and 3.28% (inactive). Same read-out and setting: in the case of `CN(C)CCC(c1ccccc1)c1ccccn1` (stereo not given) it was 7.85% (inactive) and 1.55% (inactive).

The record behind these values is PubChem BioAssay (Tox21).
